Bioassay records as filed in PubChem BioAssay.
pCIP destab – lowers stability of the mouse p/CIP coactivator protein; Q05BA5; F442A p/CIP-EGFP cells, EGFP fluorescence, 16 h; decrease of EGFP signal, % at 10 µM; 290,000 compounds, 0.01% hits; AID 1984;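 active = EGFP signal decrease of at least 30% at 10 µM or well 3 SD below plate mean, unless failing retest; inactive = the rest, including hits failing retest or dose response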
Hsp70 act – transcriptional activators of Hsp70 | HeLa Hsp70 promoter luciferase reporter, luminescence; scaled: vehicle 0, proteasome-inhibitor control 100% | activation, % at 10 µM | 200,000 compounds, 0.04% hits | AID 1203;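 active = activation above the mean across all tested compounds plus 3 SD, cutoff set per campaign, cut at about 5.5% in these data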
NALP1 yeast inh – inhibitors of NALP1 inflammasome in yeast; AID 2071; inhibition, % at 10 µM; 280,000 compounds, 0.61% hits; S. cerevisiae NALP1/ASC/caspase-1 growth, X-gal OD620, 72 h; in the data active = inhibition mostly above about 24%, no sharp cut-off; inactive = mostly below about 32%
HSF-1 act – increases HSF-1 driven luciferase reporter signal; NIH3T3-HGL HSF-1 luciferase reporter, MG132, 8 h; 100% = twice DMSO control signal; activation, % at 9 µM; 300,000 compounds, 1.7% hits; AID 504408;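 active = mean replicate activation of at least 50% with a set share of replicates each reaching 50%; inconclusive = only one of those two conditions met; inactive = mean below 50% and too few replicates reaching it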
HSF1 inhib – HSF1 inhibition. 300,000 compounds, 0.77% hits. activity change, negative = inhibition, % at 7.5 µM (by protocol). NIH3T3-HGL HSE-luciferase, MG132-induced, luminescence 8 h; stronger effect = lower value;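 active = more than half of replicate wells show activity change below -50%, luminescence cut by over half; inconclusive = some wells, but at most half, below -50%; inactive = no replicate well below -50%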;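 note: luciferase reports HSF-1 transcriptional activity via heat shock element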
HSP90 refold inh – inhibitors of HSP90 luciferase refolding in rabbit reticulocyte lysate; luciferase refolding luminescence, 3 h; inhibition, % at 5.6 µM; 290,000 compounds, 0.91% hits;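 active = inhibition above the screen-wide mean plus 3 SD, computed separately per campaign, cut at about 16% in these data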;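 note: inhibitors lower the luminescence because luciferase stays unfolded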
A number is an active result. Hits are enriched below; roughly 3.8% of the tested compounds scored in any of these assays.

Results for CCOC(=O)c1ccc2c(c1)n(CC)c(/C=C/N(C)c1ccccc1)[n+]2CC ?
pCIP destab: inactive; Hsp70 act: inactive; NALP1 yeast inh: inactive; HSF-1 act: inactive; HSF1 inhib: inactive; HSP90 refold inh: inactive

How did COc1ccccc1N(CC(O)CN1CCCC1)S(=O)(=O)c1ccccc1 (stereo not drawn) do in these assays?
pCIP destab: inactive; NALP1 yeast inh: inactive; HSF-1 act: inactive; HSF1 inhib: inactive; HSP90 refold inh: inactive

What do the screens show for `CC(C)(C)NC(=O)C1CC(=O)OC12CCOC(C)(C)C2` (stereo not drawn)?
pCIP destab: inactive; Hsp70 act: inactive; NALP1 yeast inh: inactive; HSF-1 act: inactive; HSF1 inhib: -58; HSP90 refold inh: inactive

What do the screens show for `Cc1ccc(NC(=O)COC(=O)CNC(=O)c2ccc(Br)cc2)c(C)c1`?
pCIP destab: inactive; Hsp70 act: inactive; NALP1 yeast inh: inactive; HSF-1 act: inactive; HSF1 inhib: inactive; HSP90 refold inh: inactive

What do the screens show for `O=C(N/N=C/c1cc([N+](=O)[O-])ccc1Cl)c1cc(-c2ccccc2)nc2ccccc12`?
pCIP destab: inactive; HSF-1 act: inactive; HSF1 inhib: inactive; HSP90 refold inh: inactive

What do the screens show for `[O-]/[N+](=C\C=C\c1ccccc1)c1ccccc1`?
pCIP destab: inactive; NALP1 yeast inh: inactive; HSF-1 act: 62.3; HSF1 inhib: inactive; HSP90 refold inh: inactive

What do the screens show for `O=C(O)c1ccn(Cn2cnc3ccccc32)n1`?
pCIP destab: inactive; Hsp70 act: inactive; NALP1 yeast inh: inactive; HSF-1 act: inactive; HSF1 inhib: -75; HSP90 refold inh: inactive

Results for O=C(Cn1nnc2ccccc21)NNC(=S)NC1CCCCC1 ?
pCIP destab: inactive; Hsp70 act: inactive; NALP1 yeast inh: inactive; HSF-1 act: inactive; HSF1 inhib: -65; HSP90 refold inh: inactive

How did CCN(CC(=O)Nc1ccccc1OC)C(=O)c1ccc(NS(=O)(=O)c2ccc(C(C)=O)cc2)cc1 do in these assays?
pCIP destab: inactive; NALP1 yeast inh: 44; HSF-1 act: inactive; HSF1 inhib: inactive; HSP90 refold inh: inactive

Results for Cc1nnn(C23CC4CC(CC(CC(=O)Nc5cccc(F)c5)(C4)C2)C3)n1 ?
pCIP destab: inactive; Hsp70 act: inactive; NALP1 yeast inh: 29; HSF-1 act: inactive; HSF1 inhib: inactive; HSP90 refold inh: inactive

What do the screens show for `CC1C=Cc2ccccc2N1C(=O)c1ccccc1` (stereo not drawn)?
pCIP destab: inactive; Hsp70 act: inactive; NALP1 yeast inh: inactive; HSF-1 act: inactive; HSF1 inhib: -63; HSP90 refold inh: inactive

How did Cn1cc([N+](=O)[O-])c(C(=O)Nc2ccc3nc(-c4ccccc4)[nH]c3c2)n1 do in these assays?
pCIP destab: inactive; Hsp70 act: inactive; NALP1 yeast inh: inactive; HSF-1 act: inactive; HSF1 inhib: inactive; HSP90 refold inh: inactive

What do the screens show for `COc1ccc(-n2nc(C(=O)NCC(=O)NCCN(C)C)c3ccccc3c2=O)c(OC)c1`?
pCIP destab: inactive; NALP1 yeast inh: inactive; HSF-1 act: inactive; HSF1 inhib: inactive; HSP90 refold inh: inactive

Results for Cc1cc(C)c2[nH]c(=O)c(CN(CC3CCCO3)S(=O)(=O)c3ccc4c(c3)OCCO4)cc2c1 (stereo not drawn) ?
pCIP destab: inactive; Hsp70 act: inactive; NALP1 yeast inh: inactive; HSF-1 act: 59; HSF1 inhib: inactive; HSP90 refold inh: inactive

How did O=C(CCc1c[nH]c2ccccc12)N[C@@H](Cc1c[nH]c2ccc(O)cc12)C(=O)O do in these assays?
pCIP destab: inactive; NALP1 yeast inh: inactive; HSF-1 act: inactive; HSF1 inhib: inactive; HSP90 refold inh: inactive

How did CCC(=O)N1CCc2cc(S(=O)(=O)NCCC(=O)Nc3ccccc3C)ccc21 do in these assays?
pCIP destab: inactive; Hsp70 act: inactive; NALP1 yeast inh: inactive; HSF-1 act: inactive; HSF1 inhib: -65; HSP90 refold inh: inactive

Results for CCSc1nnc(NC(=O)c2cccnc2Cl)s1 ?
pCIP destab: inactive; Hsp70 act: inactive; NALP1 yeast inh: inactive; HSF-1 act: 55; HSF1 inhib: inactive; HSP90 refold inh: inactive

What do the screens show for `O=C(COc1ccccc1C(=O)c1cnn(-c2ccccc2)c1)Nc1ccc2ccccc2c1`?
pCIP destab: inactive; Hsp70 act: inactive; NALP1 yeast inh: inactive; HSF-1 act: inactive; HSF1 inhib: inactive; HSP90 refold inh: inactive

What do the screens show for `Cc1cc(S(=O)(=O)NCC(c2ccc3c(c2)OCO3)N2CCOCC2)ccc1F` (stereo not drawn)?
HSF-1 act: inactive; HSF1 inhib: inactive

How did COc1ccc(NC(=O)/C(C#N)=C/c2ccc(-c3ccccc3C(=O)O)o2)cc1 do in these assays?
pCIP destab: inactive; NALP1 yeast inh: inactive; HSF-1 act: inactive; HSF1 inhib: inactive; HSP90 refold inh: inactive
